Test results: PubChem BioAssay AID1159580 (chemical genetic matrix, 2015)
Where “and” joins values, the source holds several entries; their conditions need not be identical. Identical values can stand only once. Among all 5,500 compounds or so, about 2,000 (36%) were called active. Roughly 18% stayed inconclusive and do not appear here. Rule as the data show it: active = normalized growth mostly below about 0.91 (no sharp cut-off); inconclusive = no clear call, values can overlap the other calls; inactive = mostly above about 0.92. This is one part of the list.

Experiment: chemical genetic growth profiling, strain panel (AID 1159580);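 also: tested at 20 µM; growth read once vehicle control cultures reached saturation at 30 °C; 1 = growth at the plate median or of vehicle wells; lower values mean less growth of the strain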
Conditions: S. cerevisiae deletion strains, growth OD

Measured: normalized growth

COc1cc([C@@H]2c3cc4c(cc3[C@H](O)[C@H]3COC(=O)[C@H]23)OCO4)cc(OC)c1OC
inactive: locus YAL013W, strain DEP1, stronger effect = lower value 1.01 | locus YAL021C, strain ccr4, stronger effect = lower value 1 | locus YAL026C, strain drs2, stronger effect = lower value 1.03 | locus YAL030W, strain snc1, stronger effect = lower value 1.01 | locus YBL061C, strain skt5, stronger effect = lower value 1.01 | locus YBR009C, strain hhf1, stronger effect = lower value 1.04 | locus YBR021W, strain FUR4, stronger effect = lower value 1.01 | locus YBR023C, strain chs3, stronger effect = lower value 1.01 | locus YBR171W, strain sec66, stronger effect = lower value 1.01 | locus YBR229C, strain ROT2, stronger effect = lower value 1.01 | locus YBR231C, strain swc5, stronger effect = lower value 1.01 | locus YBR279W, strain paf1, stronger effect = lower value 1.02 | locus YCL011C, strain gbp2, stronger effect = lower value 1.01 | locus YCL016C, strain dcc1, stronger effect = lower value 0.996 | locus YCL029C, strain bik1, stronger effect = lower value 1.03 | locus YCL061C, strain MRC1, stronger effect = lower value 1.02 | locus YCL069W, strain vba3, stronger effect = lower value 1.01 | locus YCR088W, strain abp1, stronger effect = lower value 1.01 | locus YDL005C, strain med2, stronger effect = lower value 1.01 | locus YDL035C, strain GPR1, stronger effect = lower value 1.01 | locus YDL040C, strain nat1, stronger effect = lower value 1 | locus YDL074C, strain BRE1, stronger effect = lower value 1.05 | locus YDL101C, strain DUN1, stronger effect = lower value 1.02 | locus YDL134C, strain PPH21, stronger effect = lower value 1.02 | locus YDL185W, strain tfp1, stronger effect = lower value 1.01 | locus YDL192W, strain arf1, stronger effect = lower value 1.01 | locus YDR001C, strain nth1, stronger effect = lower value 1 | locus YDR069C, strain doa4, stronger effect = lower value 1 | locus YDR101C, strain arx1, stronger effect = lower value 1.01 | locus YDR137W, strain rgp1, stronger effect = lower value 1.03 | locus YDR150W, strain NUM1, stronger effect = lower value 1.01 | locus YDR159W, strain sac3, stronger effect = lower value 0.987 | locus YDR162C, strain NBP2, stronger effect = lower value 1.01 | locus YDR195W, strain ref2 0.971 | locus YDR297W, strain sur2, stronger effect = lower value 1.01 | locus YDR318W, strain mcm21, stronger effect = lower value 1.03 | locus YDR334W, strain swr1, stronger effect = lower value 1.02 | locus YDR335W, strain msn5, stronger effect = lower value 1.01 | locus YDR388W, stronger effect = lower value 1.01 | locus YDR392W, strain spt3, stronger effect = lower value 0.926 | locus YDR502C, strain sam2, stronger effect = lower value 1 | locus YEL003W, strain gim4, stronger effect = lower value 1.01 | locus YEL037C, strain rad23, stronger effect = lower value 1.02 | locus YEL061C, strain CIN8 (second series), stronger effect = lower value 1.01 | locus YEL061C, strain CIN8, stronger effect = lower value 1 | locus YER015W, strain faa2, stronger effect = lower value 1.02 | locus YER016W, strain bim1, stronger effect = lower value 1 | locus YER110C, stronger effect = lower value 1.01 | locus YER111C, strain swi4, stronger effect = lower value 1.01 | locus YER155C, strain BEM2 (second series), stronger effect = lower value 0.998 | locus YER155C, strain BEM2, stronger effect = lower value 1.01 | locus YER167W, strain BCK2, stronger effect = lower value 1.01 | locus YFR010W, strain ubp6, stronger effect = lower value 1.02 | locus YGL078C, strain dbp3, stronger effect = lower value 1 | locus YGL086W, strain mad1, stronger effect = lower value 1 | locus YGL167C, strain pmr1, stronger effect = lower value 1.01 | locus YGL173C, strain kem1, stronger effect = lower value 1.04 | locus YGL227W, strain vid30, stronger effect = lower value 1.01 | locus YGL240W, strain doc1, stronger effect = lower value 1 | locus YGL248W, strain PDE1, stronger effect = lower value 1.01 | locus YGL253W, strain hxk2, stronger effect = lower value 0.982 | locus YGR078C, strain PAC10, stronger effect = lower value 1.03 | locus YGR135W, strain pre9, stronger effect = lower value 1.01 | locus YGR229C, strain SMI1, stronger effect = lower value 1.03 | locus YGR252W, strain gcn5, stronger effect = lower value 0.988 | locus YHR013C, strain ard1, stronger effect = lower value 1 | locus YHR027C, strain rpn1, stronger effect = lower value 1.01 | locus YHR030C, strain SLT2, stronger effect = lower value 1.01 and 0.951 | locus YHR079C, strain IRE1 (second series), stronger effect = lower value 1.02 | locus YHR079C, strain IRE1, stronger effect = lower value 0.952 | locus YHR094C, strain hxt1, stronger effect = lower value 1.01 | locus YHR129C, strain ARP1, stronger effect = lower value 1.01 | locus YHR142W, strain chs7, stronger effect = lower value 0.992 | locus YHR200W, strain rpn10, stronger effect = lower value 1.01 | locus YIL066C, strain RNR3, stronger effect = lower value 1.02 | locus YIL073C, strain SPO22, stronger effect = lower value 1.02 | locus YIL125W, strain kgd1, stronger effect = lower value 1.01 | locus YIR030C, strain dcg1, stronger effect = lower value 1.01 | locus YJL092W, strain hpr5, stronger effect = lower value 1.02 | locus YJL095W, strain BCK1 (second series), stronger effect = lower value 1.01 | locus YJL095W, strain BCK1, stronger effect = lower value 1.04 and 0.961 | locus YJL115W, strain asf1, stronger effect = lower value 1.01 | locus YJL129C, strain trk1, stronger effect = lower value 1.02 | locus YJL134W, strain LCB3, stronger effect = lower value 1.01 | locus YJL154C, strain vps35, stronger effect = lower value 0.999 | locus YJL164C, strain tpk1, stronger effect = lower value 1.02 | locus YJL166W, strain qcr8, stronger effect = lower value 1 | locus YJL168C, strain set2, stronger effect = lower value 1.01 | locus YJL187C, strain SWE1 (second series), stronger effect = lower value 1.04 | locus YJL187C, strain SWE1, stronger effect = lower value 1.02 | locus YJR043C, strain POL32, stronger effect = lower value 1.04 | locus YJR066W, strain TOR1, stronger effect = lower value 0.927
